A selection: hits, their analogues and other compounds. The true share with any hit is near 7.9%.
HCMV antiviral – qHTS Assay for inhibitors of the human cytomegalovirus (HCMV) | HFF cells, HCMV-luciferase reporter, 72 h; stronger effect = lower value | activity change, negative = inhibition, % at 57.5 µM | hit rate 4.5% among 410,000 | AID 1259415, 2018; in the data active means activity change below about -60%; inconclusive means no clear call, values can overlap the other calls; inactive means above about -39%
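Two-dose cell screen: HFF monolayers treated with compounds and infected with luciferase-expressing HCMV at 1 PFU/cell, 72 h at 37C, then lysed for luciferase measurement.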
HCV inh – qHTS Assay for Inhibitors of Hepatitis C Virus (HCV) | AID 651820, 2012 | Potency, µM (doses to about 41.8 µM), most hits filed as inhibitors | Huh7.5.1 HCVcc-Cre infection, luciferase reporter, 44 h | hit rate 3.4% among 340,000; active means well fitted inhibition curve with a large enough effect; inconclusive means small, poorly fitted or top-dose-only effect, or another doubt; inactive means no such curve, though single readings can be large or run the other way
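Cells seeded at 1,000/well and cultured 4 h, then compounds added followed by HCVcc-Cre virus (~0.5 moi). After 44 h further culture, luciferase substrate was added, plates held 15 min at room temperature, and luminescence read for 15 sec.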
FMDV inh – High Throughput Screening for Foot and Mouth Disease Virus Antivirals | FMDV antiviral cell-based qHTS | Potency, µM (top dose mostly 57.9 µM), most hits filed as inhibitors | hit rate 1.2% among 410,000 | AID 1159524, 2015; calls by dose curve; tested in HEK293T cells; further: read-out not given here; nearly all actives have a fitted effect of over 45% in size
Marburg entry inh – qHTS for inhibitors of binding or entry into cells for Marburg Virus. Marburg virus pseudotyped entry inhibition, cell reporter. Potency, µM (titrated, usually from 37.8 µM), hits mostly inhibitors. hit rate 1.8% among 300,000. AID 540276, 2011; calls by dose curve; tested in HEK293 cells
Lassa entry inh – qHTS for Inhibitors of binding or entry into cells for Lassa Virus; Potency, µM (series often up to 37.9 µM), hits mostly inhibitors; hit rate 1.2% among 300,000; Lassa virus pseudotype entry inhibition, cell reporter; calls by dose curve; tested in HEK293 cells; further: nearly all actives have a fitted effect of over 50% in size
Numbers stand for hits; n = inactive; u = inconclusive; x = no result given; ! = repeats disagree.

SMILES | HCMV antiviral | HCV inh | FMDV inh | Marburg entry inh | Lassa entry inh
Cc1ccc(NC(=O)Nc2nnc(-c3ccncc3)s2)cc1C | -92 | u | u | x | x
COCc1c(C#N)c(NCc2cc(OC)c(OC)c(OC)c2)nc(C)c1[N+](=O)[O-] | n | 11µM | 14µM | u | u
CCOC(=O)c1c(NC(=O)C(C)Sc2cn(CCNC(=O)c3c(F)cccc3F)c3ccccc23)sc2c1CCC2 (stereo not drawn) | n | x | n | 7.94µM | n
COc1ccc(/C=C2\SC(=N)N(c3nccs3)C2=O)cc1OC | -94 | u | u | u | n
CCc1ccccc1NC(=O)c1cc(S(=O)(=O)N2CCc3ccccc32)ccc1F | n | x | n | x | u
Cn1c(O)c(C(=Nc2ccccc2)SCc2ccccc2Cl)c(=O)n(C)c1=O | -64.9 | n | u | u | n
Cc1ccc(C(=O)O)cc1Nc1nc2ccccc2n2nnnc12 | n | x | n | n | n
COCCn1nc2ccccc2c1OC | n | x | x | x | x
Cc1cc(C)c(C2=CC(=O)C[C@H](c3ccc4c(c3)OCO4)C2)c(C)c1 | -61.0 | n | n | n | x
C=CCN=C1S/C(=C/c2ccc([N+](=O)[O-])cc2)C(=O)N1CC=C | n | n | n | n | n
O=C(COc1ccc(Br)cc1Cl)NC1CCN(Cc2ccccc2)CC1 | n | 11.2µM | n | n | u
CCCCCc1ccc(OCCC[n+]2ccccc2)c(CCCCC)c1 | -98.6 | 10µM | 17.8µM | 7.08µM | u
CCOc1ccc(-c2cc(C(=O)N/N=C/c3cccnc3)c3ccccc3n2)cc1 | n | n | n | u | u
CCc1cccc(NC(=O)Cn2c3[n+](c4ccc(C(F)(F)F)cc42)CCCCC3)c1 | -64.0 | u | n | n | n
COc1ccccc1N1CCN(c2ncnc3onc(C)c23)CC1 | n | x | n | x | n
CC(=O)c1cccc(NC(=O)c2ccc([N+](=O)[O-])o2)c1 | -87 | u | n | u | u
COC(=O)[C@H]1C(=O)C[C@@](C)(O)[C@@H](C(=O)OC)[C@@H]1c1ccccc1F | x | x | x | n | x
Cc1c(N2C(=O)/C(=C\c3ccccc3O)SC2=S)c(=O)n(-c2ccccc2)n1C | n | n | u | x | x
O=C(Cn1ccn(-c2ccc(F)cc2)c(=O)c1=O)NCCc1ccccc1 | u | x | n | x | n
C=C1N(S(=O)(=O)C(F)(F)F)CC[C@@]12c1ccccc1N(C)[C@@H]2c1cn(C)c2ccccc12 | n | x | x | x | x
Cn1c(=O)c2c(nc(NC[C@@H](O)CO)n2CCc2ccccc2)n(C)c1=O | x | x | x | n | x
COc1ccc(OC)c(NC(=O)C2CCN(c3cc(-c4ccccc4)nc4ncnn34)CC2)c1 | u | 14µM | n | u | n
Cn1c(CCN2CCCCC2)nc2cc(NC(=O)COc3ccc([N+](=O)[O-])cc3)ccc21 | -75 | n | n | x | x
NC(=S)N/N=C1\CC(c2ccc3c(c2)OCCCO3)Oc2ccc(F)cc21 (stereo not drawn) | n | 8.91µM | u | u | u
Clc1nc(Nc2ccc(N3CCOCC3)cc2)c2ccccc2n1 | -72 | u | u | n | n
SMILES | HCMV antiviral | HCV inh | FMDV inh | Marburg entry inh | Lassa entry inh
CC1=C(C(=O)N(C(C)C)C(C)C)CC(CC(=O)NCCCCc2ccccc2)C(=O)N1Cc1ccc(C(C)(C)C)cc1 (stereo not drawn) | -105 | x | u | x | x
Cc1cccc(C)c1NC(=O)C(=O)NCC(c1ccc2c(c1)OCO2)N1CCOCC1 (stereo not drawn) | n | x | n | x | n
CC1=C(C(=O)OCC2CCCO2)C(c2ccc(C)o2)C2=C(CC(c3ccc(F)cc3)CC2=O)N1 (stereo not drawn) | x | 8.9µM | n | 10µM | n
c1ccc2c(c1)C1=NCCN1c1ccccc1-2 | -103 | x | n | x | x
O=C(CCN1C(=O)S/C(=C\c2ccccc2)C1=O)N1CCCCC1 | n | n | n | u | n
Nc1ncnc(Nc2ccccn2)c1[N+](=O)[O-] | n | u | n | n | n
O=C(Nc1ccc(F)cc1Cl)n1ncc2cc(Cl)ccc21 | n | x | n | n | n
CC(=O)c1ccc(OCc2cc(C(=O)N3CCN(c4ccccc4)CC3C)no2)cc1 (stereo not drawn) | n | 22.4µM | n | x | x
COc1ccc(COC(=O)C2=C(C)NC(=O)NC2c2ccc(O)cc2)cc1 (stereo not drawn) | n | n | n | x | x
COC(=O)C(NC(=O)OCc1ccccc1)(c1ccc(Cl)cc1)C(Nc1ccccc1)c1ccccc1 (stereo not drawn) | n | x | x | x | x
CC(C)N(C(=O)CSc1nc(Cc2ccccc2)nc2ccccc12)C(C)C | n | u | n | x | x
CCc1nc2ccccc2c(C(=O)OCc2nc3ccccc3c(=O)[nH]2)c1C | n | u | n | 3.5µM | u
C=CCC[C@@H](Cc1ccc(F)cc1)C(=O)OC[C@H]1CCCN1C(=O)[C@@H](CC=C)CC(=O)N[C@H](CO)Cc1ccccc1 | n | n | u | x | x
Nc1ccc(Cc2nc3cc4ccccc4cc3[nH]2)cc1 | u | n | x | u | 2.59µM
CC(=O)c1c(N2CCOCC2)[nH]c(-c2ccccc2)nc1=S | n | n | n | n | n
CCc1ccc(NCc2ccc(OC)c(Cn3ccnc3)c2)cc1 | -63.7 | u | u | x | x
CCOC(=O)c1sc(NC(=O)CNCc2cccnc2)c(C(=O)OCC)c1C | -62.0 | n | u | u | n
CC(=O)c1ccc(C(=O)N2CCc3c(cnc(C)c3CNC(=O)c3ccc4c(c3)OCO4)C2)s1 | x | x | n | x | x
CCC(C)N(CC(=O)Nc1cccc(C)c1C)C(=O)CCl (stereo not drawn) | x | 1.26µM | 15.8µM | n | 3.16µM
CC(=O)N1CCc2cc(S(=O)(=O)CCC(=O)NCc3ccc(F)cc3)ccc21 | -60.8 | n | n | x | x
Oc1ccc(-c2nc(-c3ccccc3)c(-c3ccc(Br)cc3)[nH]2)cc1 | -63 | x | n | n | n
CCC(C)c1ccc(-c2cc(C(=O)OCC(=O)Nc3cc(C)on3)c3ccccc3n2)cc1 (stereo not drawn) | n | n | n | u | 1.58µM
CCN(CC)c1ccc(/C=N/NC(=O)c2ccccn2)cc1 | n | u | n | u | 11µM
Cc1nc(NCc2ccccn2)c2c3c(sc2n1)CCCC3 | n | 22.4µM | u | u | n
CC1CN(C(=O)Nc2ccccc2)c2ccccc2-[n+]2ccsc21 (stereo not drawn) | n | u | n | n | n
SMILES | HCMV antiviral | HCV inh | FMDV inh | Marburg entry inh | Lassa entry inh
CCc1ccc2c(c1)C1(NN=C(c3ccc(C)cc3)S1)C(=O)N2 (stereo not drawn) | -100.9 | 10µM | n | u | n
O=C(Nc1ccccc1F)c1oc2ccccc2c1NC(=O)C12CC3CC(CC(C3)C1)C2 | n | x | n | n | n
Cc1cccc(CNC(=O)c2c3n(c(C)cc2=O)-c2ccccc2SC(c2ccsc2)C3)n1 (stereo not drawn) | x | x | n | x | x
COc1cc(C(=O)NCc2ccccc2)ccc1OC(F)F | n | n | n | n | n
O=C(C[C@H]1C[C@H](C(=O)N2CCOCC2)[C@@]2(CCC3CCCC3)c3[nH]c4cc(-c5ccco5)ccc4c3CCN2C1=O)NCCN1CCOCC1 | n | u | u | x | x
CCC(CC)NC(=O)Nc1cccc(C)c1C | n | n | n | x | x

Compound activity as filed in PubChem.
